Test results: publication PMC4336329 (PLoS ONE, 2015)
About 2,200 (0.71%) of roughly 310,000 compounds showed an effect of 50% or more. The effect is printed as a negative number. The full list was thinned out, with strong results kept by preference.

Each compound was assayed against human ether-à-go-go-related gene (hERG) potassium channel (human, UniProt Q12809) (assay: primary screen, population patch clamp on CHO cells stably expressing hERG; higher = less effect of the substance).
Description: Briefly, Chinese hamster ovary (CHO) cells stably expressing the hERG channel were dislodged from tissue culture flasks and dispensed into PPC plates. […] During the recording, background leak currents were estimated by a 100 ms step to -80 mV from an initial holding potential of -70 mV and subtracted from the subsequent current measurement. The campaign was conducted in two phases using slight differences in recording protocol. In the first phase, the initial voltage pulse used a 100 ms step to -30 mV from a holding potential of -70 mV, a 2 s conditioning step to +25 mV, and a 2 s test step to -30 mV. During the second phase of the screen, the potential during the conditioning step was raised to +45 mV. In both phases of the campaign, a secondary voltage pulse was applied using the same parameters as the second phase initial pulse. The initial and secondary pulses were applied in the absence of compound, and upon application of 1 μM and 10 μM test concentrations. Small molecule effects on hERG current density were quantified by […].

Chain of human ether-à-go-go-related gene (hERG) potassium channel (Q12809 whole entry, looked up): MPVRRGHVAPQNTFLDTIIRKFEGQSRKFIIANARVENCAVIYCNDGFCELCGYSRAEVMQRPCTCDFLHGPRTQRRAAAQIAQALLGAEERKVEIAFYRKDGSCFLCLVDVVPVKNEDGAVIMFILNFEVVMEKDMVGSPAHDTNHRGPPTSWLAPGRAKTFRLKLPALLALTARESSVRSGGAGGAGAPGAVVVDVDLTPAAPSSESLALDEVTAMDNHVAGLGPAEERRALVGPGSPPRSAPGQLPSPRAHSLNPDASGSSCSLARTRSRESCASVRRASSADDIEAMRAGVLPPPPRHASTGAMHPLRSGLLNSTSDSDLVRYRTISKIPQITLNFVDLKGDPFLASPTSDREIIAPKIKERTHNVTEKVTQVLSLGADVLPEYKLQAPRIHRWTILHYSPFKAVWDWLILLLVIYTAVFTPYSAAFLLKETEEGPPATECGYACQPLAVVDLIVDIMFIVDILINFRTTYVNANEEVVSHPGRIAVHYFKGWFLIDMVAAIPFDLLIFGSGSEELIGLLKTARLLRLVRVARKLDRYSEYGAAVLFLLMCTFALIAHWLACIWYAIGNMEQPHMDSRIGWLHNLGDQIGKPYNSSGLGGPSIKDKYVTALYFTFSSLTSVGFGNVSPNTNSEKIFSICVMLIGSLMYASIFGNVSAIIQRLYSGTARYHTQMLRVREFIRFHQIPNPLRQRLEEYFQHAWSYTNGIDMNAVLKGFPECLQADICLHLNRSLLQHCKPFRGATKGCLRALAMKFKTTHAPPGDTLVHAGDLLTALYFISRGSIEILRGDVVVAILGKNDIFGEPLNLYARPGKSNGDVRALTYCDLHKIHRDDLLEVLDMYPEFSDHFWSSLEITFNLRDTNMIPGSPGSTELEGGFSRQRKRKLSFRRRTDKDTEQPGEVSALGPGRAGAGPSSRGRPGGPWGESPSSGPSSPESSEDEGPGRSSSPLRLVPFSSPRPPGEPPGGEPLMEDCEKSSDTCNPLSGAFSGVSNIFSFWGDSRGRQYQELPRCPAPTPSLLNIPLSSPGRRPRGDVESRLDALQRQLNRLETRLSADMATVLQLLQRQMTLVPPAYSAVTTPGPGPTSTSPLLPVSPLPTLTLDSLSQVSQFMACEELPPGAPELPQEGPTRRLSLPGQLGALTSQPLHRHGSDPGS

SMILES	hERG current change (%, negative = inhibition) at 1uM [%]
COc1ccc(-c2[nH]ncc2CN2CCC(OCc3ccccc3)CC2)c(F)c1	-64.5
Cc1ccc(CNC(=O)CCS(=O)(=O)c2ccc3c(c2)CC(C)N3C(=O)C2CC2)cc1 (stereo not shown)	0.306
CCC(C)(C)c1ccc(OCCCC[n+]2ccc(C)cc2)c(C(C)(C)CC)c1.[Br-]	-34.5
COc1ccc(CNCCc2ccc(Cl)cc2)cc1OCc1ccccc1	-52.2
O=C(CSc1ccc2nnc(-c3ccccn3)n2n1)N1CCOCC1	6.32
CC(=O)Nc1ccc(NC(=O)C(C)OC(=O)CNC(=O)c2cccs2)cc1 (stereo not shown)	12.5
Cc1ccc(S(=O)(=O)N2CCN(C(=O)c3cccs3)CC2)cc1C	2.03
CCCOC(=O)C[N+](C)(C)CCOC1CC2CCC1(C)C2(C)C.[Br-] (stereo not shown)	11.2
C[C@](N)(CCP(=O)(O)O)C(=O)O.Cl	-5.32
Cc1cccc(OCC(=O)N2CCC3(CC2)CC(=O)c2ccccc2O3)c1	-6.58
COC(=O)c1c(NC(=O)CN2C(=O)C(=O)N(CC(C)C)C2=O)sc(C)c1C	9.77
CC(C)(C)NC(=O)C(c1ccco1)N(Cc1ccc(F)cc1)C(=O)c1snc(C(N)=O)c1N (stereo not shown)	-6.09
COc1ccc(-c2cc(C)no2)cc1S(=O)(=O)N(C)c1cccc(C)c1	-62.5
CN(C)C1(CNC(=O)c2ccc(NS(=O)(=O)c3ccc(Cl)c(Cl)c3)cc2)CCCCC1	-50.9
COc1ccccc1N1CCN(CCCCNC(=O)c2ccc3ccccc3c2)CC1.Cl	-75.8
COc1ccc(NC(=O)c2cc3c(=O)n4ccccc4nc3n2C)cc1OC	11.4
Clc1ccc(CN2CCC(Cc3ccccc3)CC2)cc1	12.3
CC(=O)Nc1cc2c3c(c1)CCN3C(=O)CC2	22.9
CC1CCCCN1CCNC(=O)CC1Oc2ccccc2NC1=O (stereo not shown)	5.21
CCOc1cccc(CNc2ccc(O)cc2)c1OCc1ccc(Cl)cc1Cl	10.8
N=c1c(S(=O)(=O)c2ccccc2)cc2c(=O)n3ccccc3nc2n1Cc1cccnc1	6.5
c1ccc2c(c1)CCN(c1nc(CN3CCOCC3)nc3sc4c(c13)CCCC4)C2	14.5

SMILES	hERG current change (%, negative = inhibition) at 1uM [%]
CCN1CCN(C(=O)Cn2ncc3c2-c2ccccc2OC3)CC1	0.123
COCCN(C(=O)COC(=O)c1ccc2[nH]c(C)c(C)c2c1)c1c(N)n(Cc2ccccc2)c(=O)[nH]c1=O	7.98
Cc1ccc(CN2C3CCCC2CC(NC(=O)Nc2cccc(F)c2)C3)cc1 (stereo not shown)	-85.2
Cc1cccn2c(=O)c3cc(C(=O)NCCc4ccccc4)c(=N)n(Cc4ccco4)c3nc12	-35.5
COc1cc(N/C(N)=N/c2nc(C)cc(C)n2)c(OC)cc1Cl	-17.2
COc1cc(Cl)c(CN2CCC(CO)(CCOc3ccccc3)CC2)cc1OC	-85.1
CN1CCN(c2ccc([N+](=O)[O-])cc2NC(=O)c2ccco2)CC1	-22.4
Cc1csc(NC(=O)CSc2nnc(C)c(=O)n2N)n1	1.29
CCOC(=O)C1(Cc2cccc(OC)c2)CCN(Cc2cnc(C)s2)CC1	11
NC(=O)C1(c2ccccc2)CCC(=O)N1c1ccccc1 (stereo not shown)	14.8
COCCNC(=O)c1cccc(OC2CCN(Cc3ccc(F)c(OC)c3)CC2)c1	4.26
Cc1ccccc1CSc1nnc(-c2ccccn2)n1C	10.8
O=C(c1ccccn1)C1CCCN(Cc2cn[nH]c2-c2cc3ccccc3o2)C1 (stereo not shown)	-23.5
CCCCCCCCCCOC(=O)Cn1c(COc2ccc(C)cc2)[n+](C)c2ccccc21.[Cl-]	-56.5
Cc1ccc(NC(=O)C(=O)NCCN2CCN(Cc3ccc([N+](=O)[O-])cc3)CC2)cc1	-53.3
CCOC(=O)c1[nH]c2ccc(OC)cc2c1NC(=O)OC	9.33
CC1CN(C)C(C)C/C1=N/Oc1ccccc1[N+](=O)[O-].Cl (stereo not shown)	2.66
Cc1cccn2c(=O)c3cc(C(=O)NC4CCCC4)c(=N)n(CC4CCCO4)c3nc12 (stereo not shown)	-80.2
O=C(Nc1cc(C(F)(F)F)ccc1Cl)C(NCc1ccccc1)c1ccccc1 (stereo not shown)	15.6
Cc1cc(Cl)cc(Cl)c1CNc1c([N+](=O)[O-])c(=O)oc2ccccc12	7.59
O=C1N(Cc2cccnc2)C[C@@H]2C[C@@H](c3cccc(OCc4ccccc4)c3)N3CCC[C@@]123	-17.8
